We go through 18 molecules from PubChem BioAssay (NCATS).

Experiment [1] addresses Guanine nucleotide-binding protein G(i) subunit alpha-1 (Homo sapiens) (UniProt P63096). The experiment can be described thus: qHTS Assay for Inhibitors of RGS12 GoLoco Motif Activity (Green Fluorophore) (AID 879).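 Also: negative values mean loss of peptide binding seen as reduced polarization.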 In short, it runs like this: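 Fluorescence polarization assay: 50 nM Gαi1 with 10 nM FITC-labeled RGS12 GoLoco peptide in 10 mM Tris pH 7.5, 150 mM NaCl, 0.1 mM GDP, 0.05% NP40, 10 min at room temperature with compound.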

Experiment [2] concerns the target Cytochrome P450 3A4 (Homo sapiens) (UniProt P08684). The experiment can be described thus: qHTS Assay for Activators of Cytochrome P450 3A4 (AID 885). Also: nearly all actives have a fitted effect of over 65% in size. The gist of the method:
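Steps: enzyme/substrate mix dispensed; compound added, 10 min RT; NADPH regeneration solution added, 60 min RT; luciferin detection buffer stops reaction; 20 min later luminescence measured.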
For orientation: In qHTS, concentration-response curves come from the screen itself.

A short description of experiment [3]: Confirmation and Secondary Assay for Modulators of Hemoglobin Beta Chain Splicing at IVS2 654 locus (AID 910).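 Also: per-well total GFP intensity by laser scanning cytometry after 2-day treatment.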 The gist of the method: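 HeLa cells stably carrying EGFP interrupted by mutant beta-globin IVS2-654 intron (CMV-driven) were treated with compound for 2 days at 37C; corrected splicing was scored as total peak GFP intensity per well (488 nm excitation, 500-520 nm emission).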

A short description of experiment [4]: Confirmation and Secondary Assay for Modulators of Hemoglobin Beta Chain Splicing at IVS2 705 locus (AID 930).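 Also: HeLa cells stably expressing the EGFP-705 splicing reporter; series mostly up to about 46 µM.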 The gist of the method: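 Assay measures total GFP intensity per well in HeLa EGFP-705 cells after 2 days with compound; mis-splicing normally truncates EGFP, so fluorescence indicates corrected splicing.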
Experiment [5] has as its target Pyruvate kinase (Leishmania mexicana) (UniProt Q27686). Description: qHTS Validation Assay for Inhibitors of Leishmania Mexicana Pyruvate Kinase (AID 945). Also: potency is read from the fitted curve at half-maximal effect. In short, it runs like this: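 Pyruvate kinase activity of E451W LmPYK (0.2 nM) was followed as ATP output after 1 h at room temperature with 0.5 mM PEP and 0.1 mM ADP, detected by PKLight luminescence.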
Experiment [6] has as its target Muscarinic acetylcholine receptor M1 (Rattus norvegicus) (UniProt P08482). The experiment can be described thus: qHTS Assay for Antagonists of Acetylcholine Muscarinic M1 Receptor: Kinetic Measurement of Intracellular Calcium Response (AID 943). Also: nearly all actives have a fitted effect of over 75% in size. Also: potency is read from the fitted curve at half-maximal effect. The gist of the method:
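Intracellular calcium flux, recorded with Fluo-4 in a kinetic plate reader, served as signal; the response to carbachol at EC80 (100 nM final) was taken as maximal over minimal fluorescence after a 10 min compound pre-incubation in rat M1-CHO cells.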

For experiment [7] the target is unchanged. Description: qHTS Assay for Antagonists of Acetylcholine Muscarinic M1 Receptor: Measurement of IP-One Response (AID 944). Also: nearly all actives have a fitted effect of over 75% in size. Also: potency is read from the fitted curve at half-maximal effect. In short, it runs like this:
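Steps: plate transfected CHO-M1 cells overnight; add test compound, 10 min; add carbachol (200 nM, EC80) in stimulation buffer with LiCl; incubate 30 min; add labelled IP1 tracer and anti-IP1 antibody in lysis buffer; read HTRF after 10 min.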

In experiment [8] the target is Cytochrome P450 3A4 (Homo sapiens) (UniProt P08684). Description: qHTS Assay for Inhibitors and Substrates of Cytochrome P450 3A4 (AID 884). Also: series mostly up to about 57 µM; nearly all actives have a fitted effect of over 50% in size. The gist of the method: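 20 nM human CYP3A4 with 25 uM Luciferin-PPXE (at KM) in 200 mM KPO4, preincubated 10 min with compound; NADPH regeneration started a 60 min RT reaction. Luciferin detected by luminescence, normalized to 57 uM ketoconazole as full inhibition.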
Sequence of Cytochrome P450 3A4 (Homo sapiens) (P08684 whole entry, looked up): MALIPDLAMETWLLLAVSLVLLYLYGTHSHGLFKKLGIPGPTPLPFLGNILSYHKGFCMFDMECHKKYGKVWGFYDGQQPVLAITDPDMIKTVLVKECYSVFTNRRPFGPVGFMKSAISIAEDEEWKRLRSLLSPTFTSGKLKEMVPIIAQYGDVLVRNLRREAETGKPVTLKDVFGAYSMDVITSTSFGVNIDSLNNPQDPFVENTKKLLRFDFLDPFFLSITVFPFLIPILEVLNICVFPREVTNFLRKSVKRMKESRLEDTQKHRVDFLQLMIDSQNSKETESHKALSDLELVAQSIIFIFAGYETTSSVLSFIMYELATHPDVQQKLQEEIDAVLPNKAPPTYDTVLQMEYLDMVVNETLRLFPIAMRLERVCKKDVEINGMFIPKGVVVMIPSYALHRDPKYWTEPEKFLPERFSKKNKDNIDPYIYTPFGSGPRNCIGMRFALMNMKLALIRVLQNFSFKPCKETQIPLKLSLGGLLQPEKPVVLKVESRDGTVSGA

Experiment [9] addresses Cytochrome P450 2D6 (Homo sapiens) (UniProt P10635). Description: qHTS Assay for Inhibitors and Substrates of Cytochrome P450 2D6 (AID 891). Also: nearly all actives have a fitted effect of over 60% in size. Also: potency is read from the fitted curve at half-maximal effect. The gist of the method: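 Human CYP2D6 (5 nM) with 30 uM Luciferin-ME EGE (at Km) in 100 mM KPO4, compound preincubated 10 min, then NADPH regeneration system for 60 min at room temperature. Luciferin read by luminescence; normalized to 1.43 uM quinidine.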

The target of experiment [10] is Cytochrome P450 2C19 (Homo sapiens) (UniProt P33261). Description: qHTS Assay for Inhibitors and Substrates of Cytochrome P450 2C19 (AID 899). Also: nearly all actives have a fitted effect of over 60% in size. Also: potency is read from the fitted curve at half-maximal effect. In short, it runs like this: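 In 50mM KPO4, the reaction held 5nM enzyme and KM-level (10uM) Luciferin-H EGE; it ran 60 min at 37C after NADPH regeneration and a 10 min compound preincubation. Luminescence values were scaled to 57uM ketoconazole as complete inhibition.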
Sequence of Cytochrome P450 2C19 (Homo sapiens) (P33261 whole entry, looked up): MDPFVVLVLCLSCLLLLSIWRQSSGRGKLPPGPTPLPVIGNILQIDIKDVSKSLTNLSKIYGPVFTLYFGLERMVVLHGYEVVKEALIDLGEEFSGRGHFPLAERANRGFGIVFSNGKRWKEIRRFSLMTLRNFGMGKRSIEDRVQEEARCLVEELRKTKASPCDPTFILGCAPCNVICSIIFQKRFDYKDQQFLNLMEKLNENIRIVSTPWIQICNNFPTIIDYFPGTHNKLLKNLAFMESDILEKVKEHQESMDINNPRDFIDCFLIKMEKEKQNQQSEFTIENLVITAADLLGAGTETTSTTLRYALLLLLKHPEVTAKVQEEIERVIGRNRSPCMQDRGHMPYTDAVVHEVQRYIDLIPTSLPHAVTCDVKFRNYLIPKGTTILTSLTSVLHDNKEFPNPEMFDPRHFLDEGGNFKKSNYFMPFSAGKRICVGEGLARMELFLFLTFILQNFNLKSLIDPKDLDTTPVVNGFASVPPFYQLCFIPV

Experiment [11] deals with Cytochrome P450 2C9 (Homo sapiens) (UniProt P11712). Description: qHTS Assay for Inhibitors and Substrates of Cytochrome P450 2C9 (AID 883). Also: nearly all actives have a fitted effect of over 60% in size. Also: potency is read from the fitted curve at half-maximal effect. In short, it runs like this:
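CYP2C9 deoxyluciferin hydroxylation, 37C, 60 min with NADPH regeneration; 10nM enzyme, 100uM Luciferin-H (KM). Glo detection reagent stopped reaction; luminescence normalized to sulphaphenazole (57uM) full inhibition.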

Experiment [12] can be described thus: qHTS Assay for Identification of Small Molecule Antagonists for Thrombopoietin (TPO) Signaling Pathway (AID 918). Also: potency is read from the fitted curve at half-maximal effect; nearly all actives have a fitted effect of over 60% in size. Particulars: TPO-dependent cell signaling reporter, antagonist mode. The gist of the method:
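First, Ba/F3 reporter cells expressing human TPO receptor were held overnight without IL-3. Next, compound and 26 pM TPO were added. After 24 hrs incubation at 37 C, luciferase luminescence under the Glycoprotein IIb promoter was recorded.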

Several values for one entry are separate records, joined by “and”; a condition that tells them apart may be missing. Equal values may be shown once. Results filed as inconclusive are left out. The source holds several records for some structures; these can differ, active in one and inactive in another. Activity calls are given as the source filed them. Calls follow the shape of the dose curve; as a rule, active = well fitted curve in the direction sought with a large enough effect; inconclusive = small, poorly fitted or top-dose-only effect, or another doubt; inactive = no such curve, though single readings can be large; an effect the other way counts as inactive or inconclusive.

Sequence of Guanine nucleotide-binding protein G(i) subunit alpha-1 (Homo sapiens) (P63096 whole entry, looked up): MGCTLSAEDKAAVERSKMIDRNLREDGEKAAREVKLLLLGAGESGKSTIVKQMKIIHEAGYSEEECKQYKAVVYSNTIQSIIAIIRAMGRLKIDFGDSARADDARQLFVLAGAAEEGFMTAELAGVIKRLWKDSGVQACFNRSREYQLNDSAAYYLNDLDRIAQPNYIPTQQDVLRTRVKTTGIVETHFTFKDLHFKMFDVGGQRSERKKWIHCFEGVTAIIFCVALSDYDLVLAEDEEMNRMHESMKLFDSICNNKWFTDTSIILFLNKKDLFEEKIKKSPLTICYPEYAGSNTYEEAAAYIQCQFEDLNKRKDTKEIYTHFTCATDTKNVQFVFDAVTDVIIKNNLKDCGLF
Sequence of Pyruvate kinase (Leishmania mexicana) (Q27686 2-499 E452W): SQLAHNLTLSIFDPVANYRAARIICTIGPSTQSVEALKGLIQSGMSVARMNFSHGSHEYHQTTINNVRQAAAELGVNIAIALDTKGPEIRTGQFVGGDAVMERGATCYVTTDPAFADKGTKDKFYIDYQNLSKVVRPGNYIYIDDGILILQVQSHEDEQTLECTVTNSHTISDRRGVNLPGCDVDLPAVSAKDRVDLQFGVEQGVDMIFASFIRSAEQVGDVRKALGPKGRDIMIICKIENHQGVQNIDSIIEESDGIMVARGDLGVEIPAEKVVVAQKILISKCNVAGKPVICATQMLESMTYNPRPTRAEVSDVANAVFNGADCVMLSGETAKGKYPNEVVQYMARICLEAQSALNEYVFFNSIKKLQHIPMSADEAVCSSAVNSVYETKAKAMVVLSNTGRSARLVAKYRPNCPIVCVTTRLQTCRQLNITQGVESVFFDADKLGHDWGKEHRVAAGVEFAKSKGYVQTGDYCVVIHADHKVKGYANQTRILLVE
Sequence of Cytochrome P450 2D6 (Homo sapiens) (P10635 whole entry, looked up): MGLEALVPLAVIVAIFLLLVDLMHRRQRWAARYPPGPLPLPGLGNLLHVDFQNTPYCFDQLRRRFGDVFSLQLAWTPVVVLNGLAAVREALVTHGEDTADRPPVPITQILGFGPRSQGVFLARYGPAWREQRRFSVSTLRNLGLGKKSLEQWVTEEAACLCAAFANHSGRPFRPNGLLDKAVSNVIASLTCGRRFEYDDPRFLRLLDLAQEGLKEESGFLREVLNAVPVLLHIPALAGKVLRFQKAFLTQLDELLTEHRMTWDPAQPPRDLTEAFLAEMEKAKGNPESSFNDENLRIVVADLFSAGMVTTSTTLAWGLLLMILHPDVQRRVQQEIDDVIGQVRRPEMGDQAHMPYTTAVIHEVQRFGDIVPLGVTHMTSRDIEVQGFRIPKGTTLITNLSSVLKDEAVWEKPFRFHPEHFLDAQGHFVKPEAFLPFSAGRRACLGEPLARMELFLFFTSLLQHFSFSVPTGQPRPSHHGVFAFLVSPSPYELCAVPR
Sequence of Muscarinic acetylcholine receptor M1 (Rattus norvegicus) (P08482 whole entry, looked up): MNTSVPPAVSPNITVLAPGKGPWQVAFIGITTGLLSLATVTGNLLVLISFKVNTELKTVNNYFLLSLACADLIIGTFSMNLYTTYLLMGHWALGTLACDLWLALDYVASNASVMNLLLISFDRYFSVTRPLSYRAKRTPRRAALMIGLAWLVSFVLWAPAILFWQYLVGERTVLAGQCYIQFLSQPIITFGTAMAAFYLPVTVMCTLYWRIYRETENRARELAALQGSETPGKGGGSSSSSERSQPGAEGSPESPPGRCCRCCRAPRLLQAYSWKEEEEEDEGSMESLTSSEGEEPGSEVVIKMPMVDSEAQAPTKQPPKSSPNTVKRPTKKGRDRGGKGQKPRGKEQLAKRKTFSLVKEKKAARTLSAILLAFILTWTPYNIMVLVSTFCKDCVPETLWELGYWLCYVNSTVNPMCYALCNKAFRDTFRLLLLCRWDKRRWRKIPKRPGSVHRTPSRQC
Sequence of Cytochrome P450 2C9 (Homo sapiens) (P11712 whole entry, looked up): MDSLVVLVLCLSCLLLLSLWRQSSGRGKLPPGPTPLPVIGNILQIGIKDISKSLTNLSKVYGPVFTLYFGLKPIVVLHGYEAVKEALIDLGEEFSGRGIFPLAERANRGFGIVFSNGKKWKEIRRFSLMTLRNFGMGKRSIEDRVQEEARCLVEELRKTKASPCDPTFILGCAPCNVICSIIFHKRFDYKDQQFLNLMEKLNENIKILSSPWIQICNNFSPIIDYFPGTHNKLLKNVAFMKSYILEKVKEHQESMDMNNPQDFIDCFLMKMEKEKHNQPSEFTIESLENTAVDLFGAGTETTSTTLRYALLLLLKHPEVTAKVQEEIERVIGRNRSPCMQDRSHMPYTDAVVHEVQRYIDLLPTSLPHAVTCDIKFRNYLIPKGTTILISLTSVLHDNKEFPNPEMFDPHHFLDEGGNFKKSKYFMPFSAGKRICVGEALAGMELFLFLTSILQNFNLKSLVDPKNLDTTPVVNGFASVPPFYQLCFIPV

`Cc1ccccc1N1C(=O)c2cc(S(N)(=O)=O)c(Cl)cc2NC1C` (stereo not drawn): the Potency result in [1], in [2], in experiment [3] and in experiment [5] was “inactive” throughout. The outcome in [4] was inactive.

Consider `Cc1ccc(C(=O)Nc2ccc(S(=O)(=O)O)c3cc(S(=O)(=O)O)cc(S(=O)(=O)O)c23)cc1NC(=O)c1cccc(NC(=O)Nc2cccc(C(=O)Nc3cc(C(=O)Nc4ccc(S(=O)(=O)O)c5cc(S(=O)(=O)O)cc(S(=O)(=O)O)c45)ccc3C)c2)c1`, for which the Potency result in [1], in experiment [7] and in [5] was “inactive” in each case. Besides, in [4], the molecule was classed as inactive. Moreover, in experiment [6], the Potency is 1.58 µM (active).

For `CN(C)CCC=C1c2ccccc2C=Cc2ccccc21`, the molecule was classed as inactive in experiment [8] and in experiment [4]. Also, the Potency in experiment [9] is 6.31 µM (active); in experiment [6] it was 0.0316 µM (active); in experiment [7] it was 0.112 µM (active). Further, in experiment [5], the Potency result is “inactive”.

For the molecule `COc1nc(C)nc(Cl)c1NC1=NCCN1`, in experiment [8], the molecule was classed as inactive. For the same molecule, the Potency entry in experiment [10] and in [5] was “inactive” throughout.

Regarding `NCCCCCC(=O)O`, the molecule was called inactive in [8] and in experiment [4]. Further, the Potency result in [3] and in experiment [5] was “inactive” in each case.

Take `Cn1ccc2cc3c(cc21)CCN3C(=O)Nc1cccnc1`: the Potency entry in experiment [1], in experiment [2] and in experiment [6] was “inactive” in each case. For the same molecule, the Potency in [5] is 7.94 µM (active).

Consider `CCc1cccc2c3c([nH]c12)C(CC)(CC(=O)O)OCC3` (stereo not drawn), for which the Potency entry in experiment [1] and in [5] was “inactive” throughout. Further, the outcome in [4] was inactive.

For `CN1C(C(=O)Nc2ccccn2)=C(O)c2ccccc2S1(=O)=O`, the Potency in experiment [11] is 3.98 µM (active); in experiment [10], “inactive and 6.31 µM (active)”. For the same molecule, the Potency result in experiment [2], in experiment [9] and in [5] was “inactive” throughout. In addition, in experiment [4], the molecule was classed as inactive.

For `CCOC(=O)Nc1ccc(NCc2ccc(F)cc2)nc1N`, the Potency entry in [1], in experiment [6], in [7] and in experiment [5] was “inactive” in each case.

`Clc1ccc2c(c1)C(N1CCNCC1)=Nc1ccccc1O2`: the Potency entry in [11], in experiment [2], in experiment [10] and in [5] was “inactive” in each case. In addition, the Potency in experiment [12] was 10 µM (active). In experiment [4], the molecule was classed as inactive.

Regarding `Clc1ccccc1C(c1ccccc1)(c1ccccc1)n1ccnc1`, the Potency is 1 µM (active) and 316 nM (active) in experiment [11]; 10 µM (active) in experiment [9]; 10 µM (active) in experiment [10]; 12.6 µM (active) in [12]. The Potency entry in experiment [2], in experiment [3] and in [5] was “inactive” throughout. Besides, the outcome in experiment [4] was inactive.

In the case of `O=C(Nc1ccc([N+](=O)[O-])cc1Cl)c1cc(Cl)ccc1O`, the Potency in [11] was 0.631 µM (active); in [5], 2.51 µM (active). Further, the Potency entry in [2] and in experiment [3] was “inactive” throughout. In addition, in [4], the outcome was inactive.

In the case of `CN(C)C(=O)C(CCN1CCC(O)(c2ccc(Cl)cc2)CC1)(c1ccccc1)c1ccccc1`, the Potency entry in experiment [1] and in [5] was “inactive” each time. Moreover, the molecule was called inactive in experiment [4].

In the case of `COc1cc2nc(N(C)CCCNC(=O)C3CCCO3)nc(N)c2cc1OC` (stereo not drawn), the outcome in experiment [8] and in experiment [4] was inactive. Further, the Potency result in [3] was “inactive”.

Regarding `CCN1CCCC1CNC(=O)c1cc(S(=O)(=O)CC)c(N)cc1OC` (stereo not drawn), the call in experiment [8] was inactive.

`COC(=O)Nc1nc2ccc(C(=O)c3cccs3)cc2[nH]1`: the Potency result in experiment [11], in experiment [9], in experiment [10] and in experiment [5] was “inactive” each time. In addition, the molecule was classed as inactive in [8] and in experiment [4].

As to `CN(C)CCOC(c1ccccc1)c1ccccc1`, the Potency result in [1], in experiment [3] and in experiment [5] was “inactive” each time. For the same molecule, in experiment [4], the result was inactive.

`CC[N+](CC)(CC)CCOc1cccc(OCC[N+](CC)(CC)CC)c1OCC[N+](CC)(CC)CC`: the Potency result in [1] and in experiment [5] was “inactive” throughout.
